Laboratory results from publication PMC6919601, “Identification of Plasmodium dipeptidyl aminopeptidase allosteric inhibitors by high throughput screening” (PLoS ONE, 2019).
Screen size: about 110,000 compounds; about 230 (0.21%) showed an effect of 50% or more. This excerpt belongs to a sample that is enriched for strong results.

Target: DPAP1 (Plasmodium falciparum, UniProt Q8IIJ9)
Assay: primary screen, percent inhibition; read by cleavage of a fluorogenic dipeptide substrate; higher = more effect of the substance
Set-up: species or system P. falciparum D10 trophozoite lysates; single well
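Further: 30 min substrate incubation versus DMSO and 10 µM JCP410 controls.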

Sequence of DPAP1 (Q8IIJ9 whole entry, looked up): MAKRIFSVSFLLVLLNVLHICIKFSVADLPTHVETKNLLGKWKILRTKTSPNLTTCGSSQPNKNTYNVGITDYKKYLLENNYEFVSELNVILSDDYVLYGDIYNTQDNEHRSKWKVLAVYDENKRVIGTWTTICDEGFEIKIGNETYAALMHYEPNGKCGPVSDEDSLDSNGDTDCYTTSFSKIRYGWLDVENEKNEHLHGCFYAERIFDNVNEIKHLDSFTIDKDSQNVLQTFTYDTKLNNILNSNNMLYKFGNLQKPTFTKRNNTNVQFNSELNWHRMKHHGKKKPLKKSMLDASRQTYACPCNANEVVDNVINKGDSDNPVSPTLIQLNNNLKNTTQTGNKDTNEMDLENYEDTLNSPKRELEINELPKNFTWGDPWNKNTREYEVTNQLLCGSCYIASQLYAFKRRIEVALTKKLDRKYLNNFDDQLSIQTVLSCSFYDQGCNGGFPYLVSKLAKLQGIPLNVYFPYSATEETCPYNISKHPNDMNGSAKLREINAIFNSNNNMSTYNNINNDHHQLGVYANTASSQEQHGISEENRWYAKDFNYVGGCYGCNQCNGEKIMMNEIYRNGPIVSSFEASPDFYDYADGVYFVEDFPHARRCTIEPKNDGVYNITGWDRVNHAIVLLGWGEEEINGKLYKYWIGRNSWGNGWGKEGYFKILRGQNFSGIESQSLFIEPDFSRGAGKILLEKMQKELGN

Point of comparison: `CSc1nc2n(n1)C(c1ccc(F)c(Br)c1)C1=C(O)CC(C)(C)CC1=N2` (stereo not shown), “% Inhibition @ 10 uM” value -1.62%. Against it:
- Cc1ccc2oc(=O)c3cc(C(=O)N4CCC(C)CC4)sc3c2c1 — higher, 0.809%
- CCCOc1ccc(CN(C(=O)c2nc(SC)ncc2Cl)C2CCS(=O)(=O)C2)cc1 (stereo not shown) — lower, -4.64%
- Cc1cc(C)c2c(n1)nn1c(C3CC3)cc(C(F)(F)F)nc21 — higher, 2.54%
- O=C(NCC(=O)N1CCOCC1)c1ccccc1 — higher, 15.6%
- O=C(NCCc1ccccc1)C1CCCN(S(=O)(=O)c2cccc3cccnc23)C1 (stereo not shown) — lower, -4.69%
- COc1cccc(C(=O)Nc2ccc(C(C)C)cc2)c1 — higher, -1.25%
- COCCOC(=O)N/C=C\c1nc(O)c2ccccc2n1 — lower, -4.65%
- CCOC(=O)c1cnn2c(C(F)(F)F)cc(C)nc12 — lower, -3.53%
- N#Cc1c2c(c(S)sc1=N)CCCC2 — higher, 59.6%
- CN1CCc2c(c(S)sc(=N)c2C#N)C1 — higher, 5.59%
- CC1(C)Cc2c(c(S)sc(=N)c2C#N)CO1 — higher, 8.27%
- COc1cccc(CNC(=O)CNC(=S)N(Cc2ccccc2)Cc2cccnc2)c1 — higher, -0.406%
- Cc1cc(C)c2c(-n3cccc3)nn(CC(=O)N3CCCCCC3)c2n1 — lower, -3.52%
- COCC(=O)Nc1nc2nccc(C)n2n1 — higher, -1.31%
- CCn1c(C(=O)N2CCC(C(=O)NCCN(CC(C)C)CC(C)C)CC2)cc2sccc21 — lower, -5.19%
- CCn1c(C(=O)N2CCC(C(=O)NCCC(C)C)CC2)cc2sccc21 — higher, 92.1%
- CCn1c(C(=O)N2CCC(C(=O)NCCOC)CC2)cc2sccc21 — higher, 4.95%
- N#CCNC(=O)[C@H](CC1CCCCC1)NC(=O)c1sccc1Br — higher, 1.35%
- O=C1C(Nc2cccc(O)c2)=C(N2CCCCC2)C(=O)c2ccccc21 — higher, 0.162%
- Nc1ccc(NC2=C(N3CCCCC3)C(=O)c3ccccc3C2=O)cc1 — higher, 53.5%
- O=C1C(Nc2cccc(Br)c2)=C(N2CCCCC2)C(=O)c2ccccc21 — higher, 1.84%
- Cn1c2ccccc2c2nc3cc4ccccc4cc3nc21 — lower, -2.54%
- COCCN1C(=O)c2ccccc2C(C(=O)Nc2ccc(Cl)cn2)C1c1cccs1 (stereo not shown) — higher, 4.33%
- C=CCOc1ccc(C(=O)C2=C(O)C(=O)N(c3ccccn3)C2c2ccc(F)cc2)cc1 (stereo not shown) — higher, 2.86%
- C#CCN1C(=O)C(O)(CC(=O)c2ccc3ccccc3c2)c2ccccc21 (stereo not shown) — lower, -20.7%
- Cn1c(SCC(=O)NCCc2ccccc2)nc2c1c(=O)n(Cc1ccccc1Cl)c(=O)n2C — higher, 3.81%
- CC1CCN(C(=O)CCN2C(=O)c3ccccc3C2=O)CC1 — higher, 2.06%
- Cc1ccc(-c2cc(NC(=O)COc3ccc(C(C)C)cc3)on2)cc1 — higher, -1.47%
- O=C(NCCc1c[nH]c2ccccc12)c1noc2c1COc1ccccc1-2 — higher, 91.5%
- Cc1cccc(CCNC(=O)c2cc3c(s2)-c2ccccc2OC3)c1 — lower, -4.85%
- CCOc1ccc(CCNC(=O)c2noc3c2COc2ccccc2-3)cc1OCC — higher, 80.8%
- CN(CCNC(=O)c1noc2c1COc1ccccc1-2)C1CCCCC1 — higher, 2.73%
- CCOC(=O)c1noc2c1COc1ccccc1-2 — higher, -1.51%
- O=C(NCC1(c2ccccc2)CCCC1)c1noc2c1COc1ccccc1-2 — higher, 47.2%
- O=C(NCCc1ccccc1)c1noc2c1CCc1ccccc1-2 — lower, -7.85%
- COc1ccc(CCNC(=O)c2noc3c2COc2ccc(C)cc2-3)cc1OC — lower, -4.07%
- Cc1cccc(CCNC(=O)c2noc3c2COc2ccccc2-3)c1 — higher, 75.2%
- CCOc1ccc(-c2cc(NC(=O)c3noc4c3COc3ccccc3-4)on2)cc1OCC — lower, -1.72%
- O=C(NCCc1ccc(Cl)cc1)c1noc2c1COc1ccccc1-2 — higher, 82.6%
- Cc1ccc2c(c1)-c1onc(C(=O)NCCN(C)C)c1CO2 — lower, -4.37%
- O=C(/C=C/c1ccco1)N(Cc1cccc(F)c1)C1CCS(=O)(=O)C1 (stereo not shown) — higher, -1.35%
- O=C(Nc1ccccc1)N1CCN(c2ccccc2)CC1 — higher, 1.33%
- CC(NCC(O)Cn1nnnc1-c1ccccc1)c1ccccc1 (stereo not shown) — higher, 2.5%
- Cc1ccc(NC(=O)C(C)Oc2ccccc2C)c(C)c1 (stereo not shown) — higher, 6.79%
- CC(=O)c1c(S)nc(-c2ccccc2)nc1N1CCN(Cc2ccccc2)CC1 — higher, 29.2%
- CCOc1ccc(C(=O)NCC2CCN(C(=O)c3ccc(OCC)cc3)CC2)cc1 — higher, 5%
- O=[N+]([O-])c1c(NCCO)cc(Cl)c2nonc12 — higher, 5.66%
- COc1ccccc1N1C(=O)CC(N2CCN(C)CC2)C1=O (stereo not shown) — lower, -6.08%
- COC(=O)/C(C#N)=C/c1ccc(C)o1 — higher, -0.256%
- COc1ccc(/C=C(\C#N)C(N)=S)cc1 — lower, -2.51%
- Cc1ccc(/C=C(\C#N)C(N)=S)o1 — higher, 79.5%
- CCOC(=O)C1=C(CN2CCN(C(=O)OCC)CC2)NC(=O)NC1c1cccs1 (stereo not shown) — lower, -3.36%
- COc1ccc(C(=O)CC(=O)c2ccc(OC)c(OC)c2)c(O)c1 — higher, 4.74%
- Cc1ccc(S(=O)(=O)Nc2nc3ccccc3nc2N2CCCCC2)cc1 — higher, -0.969%
- CCn1c2ccc(OC)cc2c2nc3ccccc3nc21 — lower, -3.13%
- CSc1nnc2c(n1)[nH]c1ccc(C)cc12 — higher, 2.51%
- Cc1ccc2c(c1)c1nnc(S)nc1n2Cc1ccccc1 — higher, 3.73%
- CCn1c2ccc(OC)cc2c2nnc(S)nc21 — higher, 79.3%
- Fc1ccc2c(c1)c1nnc(S)nc1n2CCc1ccccc1 — higher, 10.9%
- CCn1c2ccccc2c2nnc(S)nc21 — higher, 38%
- Cc1ccc2[nH]c3nc(S)nnc3c2c1 — higher, 12.4%
- Cn1c2ccc(F)cc2c2nnc(S)nc21 — higher, 74%
- CCCCn1c2ccc(C)cc2c2nnc(S)nc21 — higher, 61%
- CCCCn1c2ccccc2c2nnc(S)nc21 — higher, 36.5%
- Fc1ccc2[nH]c3nc(S)nnc3c2c1 — higher, 56%
- CCn1c2ccc(F)cc2c2nnc(S)nc21 — higher, 32.8%
- CC(C)c1nc2ccccc2n1Cc1ccccc1F — higher, 1.12%
- NC(=O)C1CCN(C(=O)COCc2cc(-c3ccc4c(c3)OCO4)on2)CC1 — lower, -4.1%
- COCCCNC(=O)c1cnn2c(C(F)(F)F)cc(-c3cccs3)nc12 — lower, -2.26%
- Nc1ncnc2c1nc(S(=O)(=O)O)n2Cc1ccccc1 — lower, -1.69%
- CCSC1=NSC2=NC(=O)/C(=C\c3c(C)[nH]c4ccccc34)C(=N)N12 — higher, 4.79%
- Cc1cc2ccccc2n1CCNC(=O)C(c1ccccc1)c1ccccc1 — lower, -4.89%
- COCCNC(=O)C1CCCN(S(=O)(=O)N(C)C2CCCCC2)C1 (stereo not shown) — lower, -2.86%
- Sc1nnc2c(n1)[nH]c1ccccc12 — higher, 38%
- c1ccc2nc3c(nc2c1)[nH]c1ccccc13 — lower, -1.8%
- Sc1nnc2[nH]c3ccccc3c2n1 — higher, 56.9%
- Cc1nc2ccc(S(=O)(=O)NC(C(=O)NCCc3ccccc3)C(C)C)cc2s1 (stereo not shown) — higher, -0.0115%
- Cc1ccc2[nH]c(SCC(=O)Nc3ccc(Cl)cc3)nc2c1 — higher, 5.24%
- COc1cccc2cc(-c3cn(-c4cccc(C)c4)c(S)n3)c(=O)oc12 — higher, 20.1%
- Cc1cc(C)c2c(=O)n(CC(=O)NCCc3ccc(Cl)cc3)sc2n1 — higher, 15.6%
- Cc1cc(C)c2c(=O)n(CC(=O)NCc3ccc4c(c3)OCO4)sc2n1 — higher, 12%
- Cc1cc(C)c2c(=O)n(CC(=O)NCc3ccccc3Cl)sc2n1 — higher, 83.7%
- Cc1c(C(=O)Nc2nc3c(s2)CCCC3)oc2ccccc12 — lower, -2.85%
- N#CC1=C(N)Oc2[nH]nc(-c3ccncc3)c2C1c1ccncc1 (stereo not shown) — higher, 3.92%
- CCOc1cc(-c2c(C)c(C)nc(N)c2C#N)ccc1O — lower, -1.79%
- O=C(O)C1Nc2c(cccc2C(F)(F)F)C2C=CCC12 (stereo not shown) — higher, 0.345%
- CC(C)C1Nc2c(C(=O)O)cccc2C2C=CCC21 (stereo not shown) — higher, -1.2%
- O=C(O)c1cccc2c1NC(C(=O)O)C1CC=CC21 (stereo not shown) — higher, 65.6%
- CCc1nn(CCCC(=O)NC2CCCCC2C)c(=O)c2cc3occc3n12 (stereo not shown) — higher, -0.281%
- CCOc1ccc(C(=O)Nc2ccc(-c3nc4ncccc4o3)cc2)cc1Cl — lower, -4.82%
- CCc1cccc(C)c1NC(=O)c1cc(OC)cc(OC)c1 — higher, 15.2%
- O=C(O)CN1C(=O)c2cc(Cl)c(Cl)cc2C1=O — higher, 3.67%
- COc1ccccc1-n1c(CNC(=O)c2cccc(C)c2)nnc1SCC(=O)Nc1nccs1 — higher, 2.12%
- Cc1ccc(C)c(-n2c(CNC(=O)c3cccc(F)c3)nnc2SCC(=O)Nc2nccs2)c1 — higher, 73.7%
- Cc1ccc(C(=O)NCc2nnc(SCC(=O)Nc3nccs3)n2-c2ccccc2)cc1C — lower, -4.97%
- C[C@H](NC(=O)CCc1ccccc1)c1ccccc1 — higher, 4.22%
- CC(C)n1c(NC2CCCCC2)nc2c1c(=O)[nH]c(=O)n2C — higher, -1.11%
- Cc1cc(C)c2oc(C(=O)Nc3nnc(C(C)C)s3)cc(=O)c2c1 — higher, 53.6%
- Cc1cc(C)c2oc(C(=O)Nc3nnc(C)s3)cc(=O)c2c1 — lower, -3.24%
- Cc1cc(C)c2oc(C(=O)Nc3nnc(CC(C)C)s3)cc(=O)c2c1 — higher, 3.51%
- Cc1cc(C(=O)NCCc2ccccc2)c2c(C)nn(-c3ccccc3)c2n1 — lower, -6.46%
- COC(=O)CSc1nc(C)c(C)c(C)c1C#N — higher, 4.15%
- Cc1nc(SCC(=O)O)c(C#N)c(C)c1C — higher, 72.9%
- Cc1nc(SCC(N)=O)c(C#N)c(C)c1C — higher, -0.239%
- O=C(CSC1CC(=O)N(c2cccc(Cl)c2)C1=O)Nc1ccc(F)cc1 (stereo not shown) — higher, 2.13%
- CC(=O)Nc1ccc(Oc2ccc(NC(C)=O)c(NC(C)=O)c2)cc1 — higher, 70.7%
- CCC(=O)Nc1ccc(Oc2ccc(NC(=O)CC)c(NC(=O)CC)c2)cc1 — higher, 8.21%
- CC(=O)Nc1ccc(Oc2cccc(Oc3ccc(NC(C)=O)cc3)c2)cc1 — lower, -6.02%
